Hits are enriched below; roughly 4% of the tested compounds scored in any of these assays.
TRHR ag: agonists of human TRH receptor | AID 493084 | P34981 | activation, % at 2 µM | TRHR cells, calcium flux fluo-8, FDSS agonist mode | 0.18% of 360,000 active; note: 0% is about no effect
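Steps: seed TRHR cells overnight; add fluo-8 no-wash Ca dye, RT 30 min–1.5 h; record 10 s baseline; pin-transfer compounds; monitor fluorescence 1 cycle/s for the agonist window. Calcium increases flag candidate agonists.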
Glioma ERSR ind: induces the endoplasmic reticulum stress response in human glioma cells | 0.02% of 420,000 active | U87-MG GRP78 promoter luciferase reporter, 16 h | AID 602332 | Potency, µM, for inactives: at the highest dose activation, usual class: activators; active = well fitted activation curve with a large enough effect; note: potency is the fitted concentration of half-maximal effect; series mostly up to about 76 µM; % of control where 0% means no effect; nearly all actives have a fitted effect of over 35% in size
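Stably transfected U87-MG glioma cells carrying a GRP78-based luciferase sensor; 16 h compound incubation. Luminescence end-point read 10 min after Bright-Glo addition at room temperature.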
D1 antag: antagonists of human D1 dopamine receptor. HEK293 TREx D1 cells, calcium flux, dopamine EC80; stronger effect = lower value. activity change, negative = inhibition, % at 10 µM. 3.2% of 360,000 active. AID 504652; in the data active = activity change below about -30%; note: % is set by controls: 0 for no effect and ±100 for the full control effect
Target sequence (P21728 whole entry, looked up): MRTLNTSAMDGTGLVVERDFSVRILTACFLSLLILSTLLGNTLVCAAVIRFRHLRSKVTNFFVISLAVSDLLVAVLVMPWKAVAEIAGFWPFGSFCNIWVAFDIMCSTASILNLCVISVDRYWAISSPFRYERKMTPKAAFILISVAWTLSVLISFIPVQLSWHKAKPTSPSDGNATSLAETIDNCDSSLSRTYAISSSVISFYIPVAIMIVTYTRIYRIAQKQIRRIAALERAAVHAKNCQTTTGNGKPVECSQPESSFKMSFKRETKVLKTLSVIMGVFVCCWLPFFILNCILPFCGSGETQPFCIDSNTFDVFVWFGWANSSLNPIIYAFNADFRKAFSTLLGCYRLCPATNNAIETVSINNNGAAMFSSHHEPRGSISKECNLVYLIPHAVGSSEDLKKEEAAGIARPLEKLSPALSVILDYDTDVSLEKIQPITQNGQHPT
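Tetracycline-induced HEK293 T-REx cells with force-coupled D1 receptor were loaded with a no-wash calcium dye. Compound was added after a 10 s baseline and read kinetically for 180 s; EC80 dopamine was then added and calcium flux followed another 180 s.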
TRHR enhancer: allosteric enhancers of human TRH receptor; TRHR cells, fluo-8 calcium fluorescence, EC20 TRH enhancement; enhancement, % at 2 µM; 0.66% of 360,000 active; P34981; in the data active = enhancement above about 30%; note: 0% is about no effect
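TRHR-expressing cells loaded with fluo-8 calcium dye were read kinetically (ex 480/em 530) during compound addition, then stimulated with an EC20 of TRH (10 nM final). Enhancement of the Gq-mediated intracellular calcium response was scored.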
D1 potentiator: enhances dopamine response at the human D1 receptor; P21728; HEK293 TREx D1 cells, calcium flux, dopamine EC20 potentiation; potentiation, % at 10 µM; 0.036% of 360,000 active; AID 504651; in the data active = potentiation above about 30%; note: 0% is about no effect
D1 agonist: human D1 receptor agonism | P21728 | HEK293 T-REx D1 cells, calcium flux, agonist mode | activation, % at 2 µM | 1% of 360,000 active; note: 0% is about no effect
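Tetracycline-induced HEK293 TREx D1 cells, force-coupled to calcium signalling, were dye-loaded with a no-wash calcium kit. Compound was pin-added after a 10 s baseline. Fluorescence was read kinetically at 1 cycle/s for 180 s, with calcium rises flagged as agonism.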
An asterisk follows results filed as active; ? = inconclusive; . = no result given. Cut-off read from the data, not from the text of the source, unless noted: active = activation above about 30%; inactive = the rest.

SMILES	TRHR ag	Glioma ERSR ind	D1 antag	TRHR enhancer	D1 potentiator	D1 agonist
Cc1c(C(=O)NCc2ccc(F)cc2)sc2ncnc(NCC3CCCO3)c12 (configuration not stated)	.	-4%	.	.	.	.
CN(CCC1CCOCC1)C(=O)CC1C(=O)NCCN1Cc1c(F)cccc1Cl (configuration not stated)	1	-1%	-52*	-1	-3	11
COC(=O)[C@@H]1CCCN1C(=O)[C@@H](NC(=O)OC(C)(C)C)C(C)C	.	0%	.	.	.	.
Nc1nnc(CCS(=O)(=O)c2ccc(Br)cc2)s1	0	-5%	5	2	1	1
CC1=CC(O)=NS(=O)(=O)O1	.	-5%	.	.	.	.
COC(=O)c1ccc(COC(=O)CCNS(=O)(=O)c2ccc(C)c(C)c2)cc1	0	-1%	-16	-3	-4	11
CO[C@H]1/C=C\O[C@@]2(C)Oc3c(C)c(O)c4c(O)c(c(C=NN5CCN(C6CCCC6)CC5)c(O)c4c3C2=O)NC(=O)C(C)=CC=C[C@H](C)[C@H](O)[C@@H](C)[C@@H](O)[C@@H](C)[C@H](OC(C)=O)[C@H]1C	.	-2%	.	.	.	.
O=C(NCCCN1CCOCC1)c1ccccc1N1C(=O)[C@@H]2Cc3c([nH]c4ccccc34)C(c3cccc(Cl)c3)N2C1=O (some centres not stated)	1	-3%	-46*	1	-9	10
O=C(O)CCN(CC(=O)c1ccc(Cl)cc1)S(=O)(=O)c1ccc([N+](=O)[O-])cc1	0	-2%	-15	-4	-3	1
Cc1c(/C=N/NC(=O)C(NC(=O)c2ccc3c(c2)OCO3)C(C)C)c2ccccc2n1C (configuration not stated)	6	-4%	-15	32*	0	-1
CCCCN(C)S(=O)(=O)c1ccc(C(=O)N(CCN(C)C)c2nc3ccc(C)cc3s2)cc1	0	2%	-39*	-4	-9	2
Cn1cc(S(=O)(=O)N2CCCCCC2)cc1C(=O)Nc1ccc(Cl)c(C(F)(F)F)c1	0	-2%	-1	3	3	5
Cc1cc2c(s1)c1cnn(Cc3ccccc3)c(=O)c1n2C	-1	.	0	0	8	0
O=C(/C=C/c1ccc2c(c1)OCO2)NCCSCc1c(Cl)cccc1Cl	-1	0%	-32*	-7	-7	42*
CCOC(=O)c1cnc2c(C)c(Cl)ccc2c1Nc1ccc(S(=O)(=O)Nc2ncccn2)cc1	-1	.	-39*	0	-5	3
CCCN1C(=O)/C(=C/c2ccc(OCC(=O)OCC)cc2)NC1=S	1	?	-15	0	-5	7
CN(CC(=O)N1CCOCC1)Cc1c(Cl)cccc1NC(=O)c1ccccc1	.	-4%	.	.	.	.
COc1cc2cc(CNc3ccccc3)c(=O)n(CC(=O)Nc3cc(C)cc(C)c3)c2cc1OC	34*	1%	15	0	-1	16
COC(=O)C1=NN(C(=O)c2ccccc2)C(O)(c2ccc([N+](=O)[O-])cc2)C1 (configuration not stated)	24	-3%	-2	-13	-7	86*
CCc1ccc(N=Nc2ccc(O)c3[nH]cnc23)cc1	10	-2%	.	7	1	40*
COc1ccc(OC)c(NC(=O)COC(=O)c2ccc(S(=O)(=O)N3CCCCC3)cc2)c1	.	-2%	.	.	.	.
CC(Cc1ccccc1)NC(=O)c1cc2ccccc2o1 (configuration not stated)	-2	-1%	-7	-6	-20	48*
COC(=O)c1ccc(Nc2cc(C)nc3ccc(C)cc23)cc1	0	-5%	-14	9	-11	1
Cn1cc(CNCC2CCCO2)c(-c2ccc(Oc3ccccc3)cc2)n1 (configuration not stated)	-2	-1%	-23	2	-3	46*
CCN(c1ccccc1)S(=O)(=O)c1ccc(Cl)c(C(=O)OCC(=O)NC(=O)C(C)C)c1	1	0%	-34*	0	-1	4
COc1ccc(N(CC(=O)NC(C)(C)C)C(=O)CCC(=O)Nc2nccs2)c(OC)c1	0	1%	-31*	-4	-6	-1
Cc1cccc(C(=O)NNC(=O)c2c(O)c3ccccc3n(C)c2=O)c1	-1	1%	2	37*	0	17
CC(C)Cn1c(CNC(=O)c2ccccc2)nc2ccccc21	0	-3%	5	-1	-2	3

High-throughput results: PubChem, National Center for Advancing Translational Sciences (NCATS)
